PubChem BioAssay AID1159580 (chemical genetic matrix, 2015)
The whole screen tested about 5,500 compounds, of which about 2,000 (36%) were called active. Another 18% or so got no clear call; they are omitted. Rule as the data show it: active = normalized growth mostly below about 0.91 (no sharp cut-off); inconclusive = no clear call, values can overlap the other calls; inactive = mostly above about 0.92. This is one part of the list.

Assay: chemical genetic growth profiling, strain panel (AID 1159580);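 also: tested at 20 µM; growth read once vehicle control cultures reached saturation at 30 °C; 1 = growth at the plate median or of vehicle wells; lower values mean less growth of the strain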
Settings: S. cerevisiae deletion strains, growth OD

Measured: normalized growth

CCOC(=O)C(c1ccccc1)C(Nc1ccc(Cl)c(Cl)c1)c1ccccn1 (configuration not stated)
inactive: locus YAL013W, strain DEP1, hits give low values 1.01 | locus YBR229C, strain ROT2, hits give low values 1.01 | locus YCL061C, strain MRC1, hits give low values 1.02 | locus YDL101C, strain DUN1, hits give low values 1.03 | locus YDR150W, strain NUM1, hits give low values 1.02 | locus YEL061C, strain CIN8, hits give low values 0.996 | locus YGR078C, strain PAC10, hits give low values 1.01 | locus YHR030C, strain SLT2, hits give low values 1.11 | locus YHR087W, strain rtc3, hits give low values 0.986 | locus YJR043C, strain POL32, hits give low values 1.03 | locus YJR075W, strain HOC1, hits give low values 1.03 | locus YKL190W, strain CNB1, hits give low values 1.01 | locus YLR058C, strain SHM2 (second series), hits give low values 1.01 | locus YLR085C, strain ARP6, hits give low values 1.02 | locus YLR262C, strain YPT6, hits give low values 1.15 | locus YML094W, strain GIM5, hits give low values 1.01 | locus YMR219W, strain ESC1, hits give low values 1 | locus YMR263W, strain SAP30, hits give low values 0.985 | locus YNL128W, strain TEP1, hits give low values 1.03 | locus YNL153C, strain GIM3, hits give low values 1.01 | locus YNL298W, strain CLA4 (second series), hits give low values 1.01 | locus YNL322C, strain KRE1, hits give low values 1.01 | locus YNR030W, strain Alg12, hits give low values 1.01 | locus YPL055C, strain LGE1, hits give low values 0.995 | locus YPL241C, strain CIN2, hits give low values 1.01 | locus YPR135W, strain CTF4, hits give low values 1.01
active: locus YLR039C, strain RIC1, hits give low values 1.21 [resistant]
